# Several values for one entry are separate records, joined by “and”; a condition that tells them apart may be missing. Identical values can stand only once. Inconclusive results are not listed. Entries that show only a call come without a potency. Activity calls are given as the source filed them. The call rests on the fitted dose curve; in most records, active means well fitted curve in the direction sought with a large enough effect; inconclusive means small, poorly fitted or top-dose-only effect, or another doubt; inactive means no such curve, though single readings can be large; an effect the other way counts as inactive or inconclusive.
# Legend:
# [1] = SW1088 Cancer Cell Toxicity qHTS against the NCATS CANVASS Library (AID 1347350); further: nearly all actives have a fitted effect of over 75% in size; further: potency means the concentration at half of the fitted maximal effect
# How it was run: (§1)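 Per well, 1000 cells; exposure 72 h with compound at 11 final concentrations; readout CellTiter-Glo luminescence.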
# [2] = A2780 Cisplatin Sensitive Ovarian Cancer Cell Toxicity qHTS against the NCATS CANVASS Library (AID 1347353); further: potency means the concentration at half of the fitted maximal effect; nearly all actives have a fitted effect of over 60% in size
# How it was run: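 750 cells/well, 4 h settle; 11-pt cpd titration; 72 h, 37 °C, 5% CO2; ATPLite 10 min RT; luminescence read.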
# [3] = UWB1.289-WTBRCA1 Cancer Cell Toxicity qHTS against the NCATS CANVASS Library (AID 1347354)
# How it was run: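 1000 cells/well, 4 h pre-incubation 37 °C/5% CO2; 11-pnt titration; 72 h; CellTiter-Glo 15 min RT, luminescence.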
# [4] = test system: NAD(P)H diaphorase (Clostridium kluyveri); experiment: Diaphorse counterscreen qHTS: Assay Interference Panel against the NCATS CANVASS Library (AID 1347362)
# How it was run: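 Clostridium kluyveri diaphorase in PBS with 0.01% Tween-20 was preincubated 15 min at room temperature in the dark with compounds (11-point series). Resorufin fluorescence (ex 525/20, em 598/25) was read 5 min after adding resazurin/NADH.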
# [5] = G06 Cancer Cell Toxicity qHTS against the NCATS CANVASS Library (AID 1347368); further: nearly all actives have a fitted effect of over 60% in size; further: potency means the concentration at half of the fitted maximal effect
# How it was run: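 ATP luminescence (CellTiterGlo) readout of cytotoxicity. Canine G06 glioma cells, 500/well, 72 hr incubation at 37C with compounds; bortezomib titration served as control.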
# [6] = qHTS for ATAD5 Antagonist screened against the NCATS CANVASS Library (AID 1347370); further: potency means the concentration at half of the fitted maximal effect; nearly all actives have a fitted effect of over 65% in size
# How it was run: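 HEK293T-ATAD5 luc reporter, 2000 cells/well; 5hr attach; cpd + 10 uM 5-FUrd; 16hr 37C, 5% CO2. Readouts: CellTiter-Fluor fluorescence (1hr), then Amplite luciferase luminescence (30min RT).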
# [7] = biological target: Nuclear receptor subfamily 1 group I member 3 (Homo sapiens) (UniProt Q14994); experiment: qHTS for Constitutive Androstane Receptor (CAR) Agonist screened against the NCATS CANVASS Library (AID 1347373);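 further: every well also contained 1.5 µM PK11195 alongside the test compound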
# Sequence of Nuclear receptor subfamily 1 group I member 3 (Homo sapiens) (Q14994 whole entry, looked up): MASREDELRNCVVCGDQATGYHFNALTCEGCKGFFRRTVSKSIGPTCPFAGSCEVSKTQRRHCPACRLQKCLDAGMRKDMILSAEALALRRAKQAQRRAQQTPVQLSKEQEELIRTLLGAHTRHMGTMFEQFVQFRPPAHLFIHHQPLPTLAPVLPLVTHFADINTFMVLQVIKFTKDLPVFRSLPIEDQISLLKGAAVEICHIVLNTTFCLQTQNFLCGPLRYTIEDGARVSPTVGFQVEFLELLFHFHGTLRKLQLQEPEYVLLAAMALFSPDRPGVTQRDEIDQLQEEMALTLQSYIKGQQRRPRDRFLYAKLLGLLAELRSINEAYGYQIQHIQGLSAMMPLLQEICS
# How it was run: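 Luciferase read-out (ONE-Glo, 30 min RT) of CYP2B6-2.2kb promoter activity in double-stable HepG2-hCAR cells after 24hr compound exposure with 1.5uM PK11195 present; viability measured first by CellTiter-Fluor.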
# [8] = qHTS for Hypoxia signaling pathway (HIF-1) antagonists against the NCATS CANVASS Library (AID 1347374); further: potency means the concentration at half of the fitted maximal effect; nearly all actives have a fitted effect of over 60% in size
# How it was run: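 Beta-lactamase reporter under HRE control in ME-180 cells; CoCl2 stimulus (60 uM solution as added), compounds 11-pt qHTS, 17 h 37C. CCF4 dye 2 h RT, 460/530 nm emission. CellTiter-Glo viability in same wells.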
# [9] = qHTS for Hypoxia signaling pathway (HIF-1) agonists against the NCATS CANVASS Library (AID 1347375)
# How it was run: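 Read-out: beta-lactamase FRET (CCF4-AM, ex 405, em 460 and 530 nm) after 2 h at room temperature. ME-180 cells stably carrying HRE-bla were treated 17 h at 37C with compounds in an 11-point concentration series.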
# [10] = DH5-alpha competent E. coli microbial cell viability qHTS against the NCATS CANVASS Library (AID 1347377); conditions: outcome: dose series up to 46.1 µM unless noted
# How it was run: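 Luminescent ATP read-out (BacTiter-Glo, 20 min RT) after overnight 37C culture of DH5-alpha E. coli with compounds; daunomycin control at 0.2 nM–9.2 uM final.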
# [11] = qHTS for Inflammasome Signaling Inhibitors: IL-1-beta AlphaLISA screen against the NCATS CANVASS Library (AID 1347379);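 further: human THP-1 cells primed with LPS then triggered with ATP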;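 on potency: secreted IL-1B measured as AlphaLISA emission at 615 nm; potency means the concentration at half of the fitted maximal effect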
# How it was run: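 THP-1, 1 hr compound pre-incubation, then LPS 250 ng/mL + ATP 1.25 mM (final); 16 hr total with compound; IL-1B AlphaLISA, ex 680/em 615 nm; 11-point qHTS, up to 57.5 uM final.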
# [12] = qHTS assay for small molecule disruptors of mitochondrial membrane potential screened against the NCATS CANVASS Library (AID 1347389); further: nearly all actives have a fitted effect of over 60% in size; further: potency means the concentration at half of the fitted maximal effect
# How it was run: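 Red/green fluorescence ratio read-out: J-aggregates ex 540/em 590 nm, monomers ex 490/em 535 nm. HepG2, 1 hr compound treatment, then 30 min Mito-MPS dye at 37C. 11-pt qHTS concentration series.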
# [13] = qHTS for activators of Nrf2/ARE signaling pathway screened against the NCATS CANVASS Library (AID 1347391); further: nearly all actives have a fitted effect of over 60% in size; further: potency means the concentration at half of the fitted maximal effect
# How it was run: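 HepG2 ARE-bla; cpd 11-pt qHTS, 16 h 37C/5% CO2; CCF4 substrate 2 h RT; read ex 405 / em 460 + 530 nm. Viability by CellTiter-Glo luminescence, 30 min RT.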
# [14] = qHTS for inhibitors of ER calcium dysfunction: SERCaMP assay screened against the NCATS CANVASS Library (AID 1347393); further: potency means the concentration at half of the fitted maximal effect; nearly all actives have a fitted effect of over 40% in size
# How it was run: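 qHTS in SH-SY5Y reporter cells: 16 h compound pretreatment, 4 h thapsigargin, then secreted Gaussia luciferase measured by luminescence.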
# [15] = qHTS for inhibitors of Wild type Zika virus screened against the NCATS CANVASS Library (AID 1347396);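 further: ATP luminescence of surviving cells so rescue from viral cell killing; series mostly up to about 46 µM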
# How it was run: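 Using ATP-based luminescence (CellTiter Glo), this screen scores rescue of Vero 766 cells from wild-type Zika killing at 72 h post-infection. Compounds are tested in a concentration series.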
# [16] = Redox Reaction Profiling qHTS: Assay Interference Panel against the NCATS CANVASS Library (AID 1347401); further: potency means the concentration at half of the fitted maximal effect
# How it was run: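 Quantitative HTS over an 11-point series was run in HEPES pH 7.3 with 50 mM NaCl, 200 uM DTT and 5 uM resazurin. Initial and 15-min resorufin fluorescence readings were taken.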
# [17] = J3T Cancer Cell Toxicity qHTS against the NCATS CANVASS Library (AID 1347371); further: potency means the concentration at half of the fitted maximal effect
# How it was run: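 Dog glioma J3T, 500 cells/well; cpd 11-pt qHTS; 72 hr, 37C/5% CO2; CellTiterGlo ATP luminescence readout.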
# [18] = KB-3-1 Cancer Cell Toxicity qHTS against the NCATS CANVASS Library (AID 1347366); further: series mostly up to about 46 µM; nearly all actives have a fitted effect of over 75% in size
# How it was run: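 Luminescence from CellTiter-Glo (10 min, room temperature) measured KB-3-1 viability after 72 hr compound exposure at 37C. Cells were seeded at 500/well and tested in an 11-point series.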
# [19] = OV-KATE Cancer Cell Toxicity qHTS against the NCATS CANVASS Library (AID 1347345)
# How it was run: as §1
Compound,Potency [1],Potency [2],Potency [3],Potency [4],Potency [5],Potency [6],Potency [7],Potency [8],outcome [9],outcome [10],Potency [11],Potency [12],Potency [13],Potency [14],outcome [15],Potency [16],Potency [17],Potency [18],Potency [19]
C/C(=C\[C@H](C)C(=O)/C=C/CC1CC(=O)NC(=O)C1)[C@@H]1OC(=O)CCCC/C=C/[C@H](O)[C@@H](O)[C@@H]1C,inactive,10.5 µM (active),inactive,inactive,5.9 µM (active),23.4 µM (active),inactive,11.8 µM (active),inactive,inactive,21.7 µM (active),inactive,4.67 µM (active),19.3 µM (active),inactive,24.1 µM (active),–,–,–
CN1CCc2cc3c(c4c2C1(C)C(=O)c1cc(O)ccc1-4)OCO3 (centres undefined),inactive,–,inactive,inactive,1.18 µM (active),13.2 µM (active),–,13.3 µM (active),inactive,inactive,inactive,inactive,inactive,19.3 µM (active),inactive,–,inactive,–,–
C/C=C/c1cc2c(c(=O)o1)C(=O)[C@@H](O)[C@H](C)O2,–,2.35 µM (active),–,inactive,5.26 µM (active),–,inactive,14.9 µM (active),inactive,inactive,21.7 µM (active),inactive,4.67 µM (active),–,inactive,–,26.4 µM (active),inactive,–
CC[C@@H](c1cc(OC)c(OC)cc1OC)[C@H](C)[C@@H](/C(C)=C/c1cc(OC)c(OC)cc1OC)c1cc(OC)c(OC)cc1OC,11.9 µM (active),14.8 µM (active) and 20.9 µM (active),inactive,–,inactive,13.2 µM (active),inactive,–,inactive,inactive,inactive,23.4 µM (active) and 20.9 µM (active),–,2.43 µM (active) and 19.3 µM (active),inactive,inactive,inactive,inactive,inactive
